# According to the supplement of paper PMC10732440:
# ± gives the standard deviation of the averaged measurements.
# System: Caenorhabditis elegans N2 infected with Nematocida parisii ERTm1
# Assay: progeny production relative to DMSO uninfected control; higher = more progeny despite microsporidia infection (inhibition of infection with low host toxicity)
# Settings: infection time 6 days
# In short: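 Bleach-synchronised wild-type C. elegans L1 larvae (100 per well) were placed in 96-well plates with K-medium, E. coli OP50 and 15,000 N. parisii spores/μL, with compound pinned to 100 μM or 40 μM in 1% DMSO. Plates were shaken at 21°C for 6 days; worms were then Rose Bengal-stained, flatbed-scanned and counted with WorMachine, each compound and dose tested three times. Progeny production is given as a percentage of the spore-free vehicle control, averaged across replicates.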
Structure (SMILES),progeny production (40 µM) [%],progeny production (100 µM) [%]
CCc1nc(N)nc(N)c1C#CCc1ccccc1,8.69 ± 6,15.6 ± 5
CNC(=O)C1O[C@@H](n2cnc3c(NCc4cccc(I)c4)nc(Cl)nc32)[C@H](O)[C@@H]1O (stereo partly drawn),5.42 ± 1.8,12.6 ± 3.5
CCOc1ccc(/C=N/NC(=O)C2CC2c2ccc(C(C)(C)C)cc2)cc1OCC (stereo not drawn),5.73 ± 4.8,12 ± 7.9
CC(Cc1ccccc1)C(=O)Nc1ccc(Cl)cc1C(=O)O (stereo not drawn),7.65 ± 4.2,14.4 ± 0.88
CONC(=N)c1ccc(-c2ccc(-c3ccc(C(=N)NOC)cc3)o2)cc1,5.44 ± 1.7,14.6 ± 6
NC[C@H]1O[C@H](O[C@H]2[C@H](O)[C@@H](O[C@H]3O[C@H](CO)[C@@H](O)[C@H](N)[C@H]3O)[C@H](N)C[C@@H]2N)[C@H](N)C[C@@H]1O,6.6 ± 2.4,11.7 ± 16
Nc1nc(=O)c(Br)c(-c2ccccc2)[nH]1,5.86 ± 5.3,9.38 ± 7.4
CN(C)CCNC(=O)c1cccc2cccnc12,5.46 ± 4.5,14.7 ± 8
NC(=O)c1cnccn1,6.68 ± 7.5,6.97 ± 1.1
CCOC(=O)/C=C/[C@H](C[C@@H]1CCNC1=O)NC(=O)[C@@H](CC(=O)[C@@H](NC(=O)c1cc(C)on1)C(C)C)Cc1ccc(F)cc1,3.79 ± 1.2,8.56 ± 4.7
O=C(Nc1ccc(F)cc1)c1nn(-c2ccccc2)c(=O)cc1Cl,5.87 ± 3.4,14 ± 9.4
CCc1nc2ccccn2c1C(=O)NCc1ccccc1,6.11 ± 1.7,12.8 ± 11
N=c1n(CCN2CCCCC2)c2ccccc2n1CC(O)COc1ccc(Cl)cc1Cl (stereo not drawn),5.53 ± 1.7,9.49 ± 8.7
C=C[C@]1(C)C[C@@H](OC(=O)CS[C@@H]2C[C@H]3CC[C@@H](C2)N3C)[C@]2(C)[C@H](C)CC[C@]3(CCC(=O)[C@H]32)[C@@H](C)[C@@H]1O,11.3 ± 8.7,15.1 ± 6.1
